Screens as filed in PubChem BioAssay.
ROMK primary = human ROMK K+ channel modulation, primary screen; B-score at 10 µM; actives 2% (n = 130,000); Tet-inducible ROMK, thallium flux fluorescence; actives lie on both sides; AID 1918; P48048;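 active = signal ratio slope over the read window, or its plate-corrected B-score, at least 3 SD from the plate mean, either direction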;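 also: B-score of the F/F0 ratio slope over 7 to 12 s after thallium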
m-calpain inh = calpain II (pig) inhibition. AID 1236. purified calpain II, fluorogenic peptide substrate, 30 min. actives 0.37% (n = 220,000). inhibition, % at 16 µM;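 active = inhibition above about 50%, limit read from the data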
L major viab = inhibitors of Leishmania major promastigote growth. inhibition, % at 10 µM. AID 1063. Leishmania major promastigotes, resazurin fluorescence viability. actives 9% (n = 200,000); in the data active = inhibition above about 50%;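 also: promastigotes grown with compound for 44 hours at 28 °C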
Cl transport mod = KCC2 (human) Cl- transport modulation; Q9H2X9; KCC2 cells, thallium flux FluoZin-2 fluorescence; B-score of Tl+ flux slope (higher = more flux/activation; lower = inhibition) at 10 µM; actives 2.2% (n = 190,000);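 active = thallium flux slope and its plate-corrected score both differing from the plate sample mean at a set confidence after two filtering rounds, in either direction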;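 also: slope of fluorescence scaled to starting intensity during 10 to 20 s after thallium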
Target sequence (Q9H2X9 whole entry, looked up): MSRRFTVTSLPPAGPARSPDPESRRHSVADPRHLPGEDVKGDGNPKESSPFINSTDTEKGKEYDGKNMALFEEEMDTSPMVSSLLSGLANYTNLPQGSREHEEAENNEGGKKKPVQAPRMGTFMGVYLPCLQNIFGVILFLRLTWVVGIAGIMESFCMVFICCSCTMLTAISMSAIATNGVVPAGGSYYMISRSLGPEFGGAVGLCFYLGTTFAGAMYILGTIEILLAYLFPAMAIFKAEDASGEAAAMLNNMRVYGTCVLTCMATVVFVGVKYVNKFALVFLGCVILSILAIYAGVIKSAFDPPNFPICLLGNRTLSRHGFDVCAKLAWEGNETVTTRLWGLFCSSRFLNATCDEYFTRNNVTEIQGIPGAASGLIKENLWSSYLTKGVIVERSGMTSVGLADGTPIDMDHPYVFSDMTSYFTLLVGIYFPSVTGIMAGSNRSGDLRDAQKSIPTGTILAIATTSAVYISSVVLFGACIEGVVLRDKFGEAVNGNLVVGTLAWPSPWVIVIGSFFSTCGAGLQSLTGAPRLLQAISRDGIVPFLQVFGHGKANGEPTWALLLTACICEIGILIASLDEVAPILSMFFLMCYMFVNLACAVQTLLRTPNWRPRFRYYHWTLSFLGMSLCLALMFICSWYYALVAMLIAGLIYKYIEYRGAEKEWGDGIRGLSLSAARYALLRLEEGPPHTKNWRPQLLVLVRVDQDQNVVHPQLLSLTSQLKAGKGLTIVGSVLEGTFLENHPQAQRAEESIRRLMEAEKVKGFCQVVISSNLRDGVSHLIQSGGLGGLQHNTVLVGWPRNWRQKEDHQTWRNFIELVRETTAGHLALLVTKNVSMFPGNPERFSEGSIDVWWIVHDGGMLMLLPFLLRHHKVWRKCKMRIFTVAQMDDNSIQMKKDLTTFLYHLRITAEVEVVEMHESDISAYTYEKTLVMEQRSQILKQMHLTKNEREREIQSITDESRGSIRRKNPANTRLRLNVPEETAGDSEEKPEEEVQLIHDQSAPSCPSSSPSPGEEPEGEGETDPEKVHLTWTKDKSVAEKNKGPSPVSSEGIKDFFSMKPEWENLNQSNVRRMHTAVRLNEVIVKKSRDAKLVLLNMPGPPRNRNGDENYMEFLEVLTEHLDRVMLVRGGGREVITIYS
WT yeast gro inh = growth inhibition of WT yeast, mitochondrial fusion screen; AID 1362; actives 2.1% (n = 190,000); inhibition, % at 10 µM; mitochondrial fusion phenotypic screen, WT strain; in the data active = inhibition above about 58%; tested in S. cerevisiae
Lmaj promast 1uM = inhibitors of Leishmania major promastigote growth, repeat at 1 uM. shares compounds with L major viab. L. major promastigote growth, resazurin fluorescence, 48 h. inhibition, % at 1 µM. actives 13% (n = 1,100). AID 1258;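 active = inhibition above about 50% in both repeat tests, limit read from the data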
Each line names hits and unclear results; the compound was inactive in the other large screens (follow-up assays come after a bar, where shown). Hits are enriched below; roughly 12% of the tested compounds scored in any of these assays.

CCN1C(=O)N(c2cccc3ccccc23)C(C)=CC1(C)C	L major viab 51 (no result: ROMK primary) | Lmaj promast 1uM inactive
Cc1cccc(NCCC(=O)c2ccc(Br)cc2)c1	L major viab 54 (no result: ROMK primary, Cl transport mod) | Lmaj promast 1uM inactive
O=C1C(Cl)=C(N2CCCCC2)C(=O)C(Cl)=C1c1cnc(N2CCCCC2)s1	L major viab 59 (no result: ROMK primary) | Lmaj promast 1uM inactive
Cc1nc([N+](=O)[O-])nn1C12CC3CC(CC(Cl)(C3)C1)C2	L major viab 88 | Lmaj promast 1uM 53
COC(=O)c1ccccc1OCC(=O)N1CCN(c2ccc(OC)cc2)CC1	none (no result: ROMK primary)
CC(c1ccccc1C(O)(c1ccccc1)c1ccccc1)N(C)C (configuration not stated)	L major viab 99 (no result: ROMK primary) | Lmaj promast 1uM inactive
Cn1cccc1C1Nc2ccccc2NC2=C1C(=O)CC(C)(C)C2 (configuration not stated)	L major viab 91 | Lmaj promast 1uM inactive
CCCCCCC1CC(CSC(=N)N)OC1=O (configuration not stated)	L major viab 100 (no result: Cl transport mod) | Lmaj promast 1uM inactive
Cc1cc(-c2ccccc2)nn1-c1nc2c(c(=O)[nH]c(=O)n2C)n1C	none
C=CCN1C(=O)N/C(=C/c2ccccc2OCC(=O)Nc2ccc(F)cc2)C1=O	none
COc1ccc(CN(C(=O)c2cnccn2)C(C(=O)Nc2ccc(F)cc2)c2ccccc2)cc1 (configuration not stated)	L major viab 62 | Lmaj promast 1uM inactive
CCc1cc2c(nc1CC)CCN(CC/C(C)=N/O[C@@H](C)c1cc(-c3c(C)cc(C)cc3C)no1)C2	L major viab 92 | Lmaj promast 1uM inactive
O=C(NCCN1CCN(c2ccccc2)CC1)c1ccc(NC(=O)C2CCCO2)cc1 (configuration not stated)	none
CCOC(=O)c1ccc(-n2nc(C(F)(F)F)c3c(C)cc(=O)oc32)cc1	none (no result: m-calpain inh, WT yeast gro inh)
COc1ccc(-n2c3c(c(=O)[nH]c2=O)C(NS(=O)(=O)c2ccc(Cl)cc2)(C(F)(F)F)C(=O)N3)cc1 (configuration not stated)	none (no result: L major viab, WT yeast gro inh)
C=CC[N+](C)(C)CCN1C(=O)C2C(c3ccccc3)C=CC(c3ccccc3)C2C1=O (configuration not stated)	none
Cc1ccc(NC(=O)COc2ccccc2C(=O)NCCN(C)C)cc1	none
C=CC[n+]1c(-c2ccc(OC)c(OC)c2)csc1NNC(=O)Nc1ccccc1	L major viab 100 (no result: ROMK primary) | Lmaj promast 1uM inactive
O=C(CCc1ccc(S(=O)(=O)NC2CCCCC2)cc1)N(Cc1ccccc1)Cc1ccccc1	none (no result: ROMK primary)
CCN1CCc2c(sc(NC(=S)NC(=O)c3ccco3)c2C(N)=O)C1	none (no result: L major viab, WT yeast gro inh)
CCOc1cc2c(cc1/C=C(/C#N)c1ccc(C(=O)O)cc1)OCO2	none
c1ccc(-c2ccc(C3CCCN3)cc2)cc1 (configuration not stated)	none (no result: ROMK primary, L major viab, WT yeast gro inh)
CC(=O)N(C)c1ccc(NC(=O)COc2ccc(Br)cc2C)cc1	none
CSc1c2c(nc3ncnn13)CCC2	L major viab 51 | Lmaj promast 1uM inactive
Nc1ccc2nn(-c3cccc4ccccc34)nc2c1	L major viab 99 | Lmaj promast 1uM inactive
C/C(CCN1CCc2nc(-c3ccccc3)c(-c3ccccc3)cc2C1)=N\O[C@@H](C)c1cc(-c2c(C)cc(C)cc2C)no1	L major viab 83 | Lmaj promast 1uM inactive
Cn1nc(C(=O)N2CCOCC2)c([N+](=O)[O-])c1C(=O)N1CCOCC1	none (no result: ROMK primary)
O=P(CCCCCCCCCP(=O)(c1ccccc1)c1ccccc1)(c1ccccc1)c1ccccc1	ROMK primary -4.7, m-calpain inh 57, L major viab 93, Cl transport mod -3 | Lmaj promast 1uM inactive
CCOc1ccc(N(C(=O)c2cnsn2)C(C(=O)NC2CCCCC2)c2ccncc2)cc1 (configuration not stated)	L major viab 76 | Lmaj promast 1uM inactive
Nc1ccc2nn(-c3ccccc3)nc2c1	L major viab 81, WT yeast gro inh 63 | Lmaj promast 1uM inactive
Cc1c(C(=O)O)oc2c1/C(=N\O)CCC2	L major viab 54 (no result: ROMK primary) | Lmaj promast 1uM inactive
O=c1[nH]c2ccc(N/C(=N/S(=O)(=O)c3ccccc3)c3ccccc3)cc2[nH]1	none (no result: ROMK primary)
C/C(=N\OCC(=O)NCC(F)(F)F)c1cc2ccccc2o1	L major viab 56 | Lmaj promast 1uM inactive
OCCN1CCN(c2nc(-c3ccccc3)c3cc(Cl)ccc3n2)CC1	none (no result: ROMK primary)
O=C(CC1CCCCC1)N1CCC(c2nc(-c3ccc(S(=O)(=O)N4CCCC4)cc3)no2)CC1	L major viab 66 (no result: ROMK primary) | Lmaj promast 1uM inactive
O=C(N/N=C/c1ccncc1)NC12CC3CC(CC(C3)C1)C2	none (no result: L major viab, WT yeast gro inh)
N#Cc1c(Cl)cccc1N1CCC(C(N)=O)CC1	none (no result: ROMK primary, L major viab, WT yeast gro inh)
COc1cccc(C(=O)N(Cc2ccc3c(c2)OCO3)Cc2nc3ccccc3c(=O)[nH]2)c1	L major viab 82 (no result: Cl transport mod) | Lmaj promast 1uM inactive
CC(=O)Oc1cc2c(cc1Cl)C1(CC(c3ccccc3Cl)O2)CC(C)(C)NC(=S)N1 (configuration not stated)	L major viab 98, WT yeast gro inh 63 (no result: ROMK primary) | Lmaj promast 1uM inactive
CC1CCCC(C)N1NC(=S)Nc1ccc(OC(F)F)cc1 (configuration not stated)	none
Cc1ccc(OCC(=O)NCCN2CCCC2)cc1	none (no result: ROMK primary)
COc1cc(Cl)c(C)cc1NC(=O)COC(=O)c1cnc(C)cn1	none
COc1cc(NC(=S)N2CCN(C)CC2)c(OC)cc1Cl	none
CCC(C)Nc1nc2c(c(=O)n(C)c(=O)n2C)n1Cc1cccc(C)c1 (configuration not stated)	L major viab 83 (no result: ROMK primary) | Lmaj promast 1uM inactive
CCCN1C2CCCC1CC(NC(=O)Nc1cccc(C(C)=O)c1)C2 (configuration not stated)	none (no result: ROMK primary)
COc1cccc2cc(C(C)OC(=O)Nc3ccc(C)cc3)oc12 (configuration not stated)	none
CCN(CC)CCn1c2ccccc2c2cnc(N)c(C#N)c21	L major viab 100 (no result: ROMK primary) | Lmaj promast 1uM inactive
Cc1ccc(C(=O)NC(=C(Cl)Cl)S(=O)(=O)c2ccccc2)cc1	L major viab 72 | Lmaj promast 1uM inactive
Cc1c([N+](=O)[O-])ccc(S(=O)(=O)N2CCC(C(N)=O)CC2)c1C	L major viab 84 | Lmaj promast 1uM inactive
CCOC(=O)C1C(C(=O)OCC)C1(c1ccccc1)c1ccccc1 (configuration not stated)	L major viab 89 (no result: ROMK primary) | Lmaj promast 1uM inactive
COc1cc(/C=N/NC(N)=S)cc(Br)c1OCc1ccccc1F	L major viab 99 | Lmaj promast 1uM inactive
Brc1cccc(-c2n[nH]c(-c3ccccc3)n2)c1	L major viab 57 (no result: ROMK primary) | Lmaj promast 1uM inactive
O=C(Nc1ccc(Cl)cn1)c1ccc([N+](=O)[O-])o1	L major viab 100 | Lmaj promast 1uM 80
COc1cc2[nH]c3c(N4CCN(c5ccccn5)CC4)ncnc3c2cc1OC	L major viab 100 (no result: Cl transport mod) | Lmaj promast 1uM inactive
Cn1c(-c2cccc(Br)c2)n[nH]c1=O	none
CCc1ccc(NSc2ccccc2[N+](=O)[O-])cc1	L major viab 99, WT yeast gro inh 80 (no result: ROMK primary, Cl transport mod) | Lmaj promast 1uM 71
CC1=C(Cl)C2=NS(=O)(=O)CCN2C=C1Cl	none
O=C(CN1CCN(Cc2ccc(Cl)cc2)C1=O)NCCCN1CCOCC1	none (no result: ROMK primary, Cl transport mod)
Cn1c(=O)c2nc(-c3ccccc3)oc2c2ccccc21	L major viab 92 (no result: ROMK primary) | Lmaj promast 1uM 72
C[C@@H](O)[C@@H]1NC(=O)c2cc([N+](=O)[O-])cc(I)c2NCC[C@@H](C(N)=O)NC(=O)CNC1=O	none
C=CCC1(O)C(=O)N2C(=C1C(=O)OCC)c1ccc3ccccc3c1CC2(C)C (configuration not stated)	L major viab 53 (no result: ROMK primary) | Lmaj promast 1uM inactive
